Reference: PubChem BioAssay (Tox21)
Results filed as inconclusive are left out. Unmarked numbers belong to inactive results. Activity calls are given as the source filed them. Calls come from the whole dose curve.

Biological target: Progesterone receptor (Homo sapiens) (UniProt P06401)
Test: qHTS assay to identify small molecule agonists of the progesterone receptor (PR) signaling pathway (AID 1346784); note: nearly all actives have a fitted effect of over 30% in size
Details: PR-UAS-bla HEK293T, beta-lactamase FRET ratio, 16 h; series mostly up to 92.4 µM
From the text: U.S. Tox21 Program National Center for Advancing Translational Sciences [NCATS] NIH Chemical Genomics Center [NCGC] U.S. Environmental Protection Agency [EPA] National Institutes of Environmental Health Sciences [NIEHS] National Toxicology Program [NTP] U.S. Food and Drug Administration [FDA] […] Endocrine disrupting chemicals (EDCs) and their interactions with steroid hormone receptors like PR causes disruption of normal endocrine function. To identify the compounds that activate PR signaling, a PR-UAS-bla GripTite cell line i.e. PR-UAS-bla HEK 293T (Invitrogen, Carlsbad, CA, USA) containing a beta-lactamase reporter gene under the control of an Upstream Activator Sequence (UAS) was used to screen Tox21 10K compound library.
Tox21 Assay Protocol Summary: PR-UAS-bla HEK 293T cells were dispensed at 3,000 cells/5 uL of assay medium containing 2% charcoal stripped FBS per well into black wall/clear-bottom 1536-well plates using a Multidrop Combi (ThermoFisher Scientific, Waltham, MA) dispenser. After the assay plates were incubated at a 37C and 5% CO2 for 6hr, 23 nL of compounds dissolved in DMSO, positive controls or DMSO only was transferred to the assay plate by a Pintool station (Kalypsys, San Diego, CA). The plates were incubated at 37C and 5% CO2 for 16hr. Then 1 uL of LiveBLAzer B/G FRET substrate was added using a BioRAPTR FRD (Flying Reagent Dispenser, Aurora Discovery, San Diego, CA). After the plates were incubated at room temperature for 2 hours, fluorescence intensity was measured by an Envision plate reader (PerkinElmer, Shelton, CT).
% is set by controls: 0 for no effect and ±100 for the full control effect.

Chain of Progesterone receptor (Homo sapiens) (P06401 whole entry, looked up): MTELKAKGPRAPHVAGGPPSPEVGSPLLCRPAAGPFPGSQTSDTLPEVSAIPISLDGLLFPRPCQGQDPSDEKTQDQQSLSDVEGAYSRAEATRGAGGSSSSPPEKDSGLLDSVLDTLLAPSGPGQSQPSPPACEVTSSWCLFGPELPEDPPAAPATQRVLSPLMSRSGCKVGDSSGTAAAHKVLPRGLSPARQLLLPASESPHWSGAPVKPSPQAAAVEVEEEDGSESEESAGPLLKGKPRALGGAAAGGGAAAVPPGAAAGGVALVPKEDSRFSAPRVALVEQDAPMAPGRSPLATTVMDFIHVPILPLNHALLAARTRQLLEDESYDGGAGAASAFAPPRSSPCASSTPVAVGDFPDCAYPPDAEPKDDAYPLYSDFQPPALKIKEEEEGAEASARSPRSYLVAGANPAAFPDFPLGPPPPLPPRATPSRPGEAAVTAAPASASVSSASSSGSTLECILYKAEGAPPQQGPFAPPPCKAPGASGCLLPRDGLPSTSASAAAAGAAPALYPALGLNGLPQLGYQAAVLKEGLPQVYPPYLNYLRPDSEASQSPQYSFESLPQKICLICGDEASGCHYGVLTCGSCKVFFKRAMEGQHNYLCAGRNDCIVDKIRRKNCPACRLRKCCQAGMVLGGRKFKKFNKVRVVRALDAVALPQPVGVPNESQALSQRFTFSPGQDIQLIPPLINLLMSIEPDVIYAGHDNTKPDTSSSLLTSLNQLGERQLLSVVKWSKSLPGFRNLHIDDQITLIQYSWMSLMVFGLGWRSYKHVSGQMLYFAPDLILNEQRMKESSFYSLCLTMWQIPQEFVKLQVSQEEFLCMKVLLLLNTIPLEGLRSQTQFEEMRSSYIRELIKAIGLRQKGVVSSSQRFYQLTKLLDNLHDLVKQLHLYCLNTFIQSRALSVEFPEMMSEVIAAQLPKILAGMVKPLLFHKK

| SMILES | outcome | activation |
| --- | --- | --- |
| O=C(c1ccccc1)c1cc(Cl)ccc1O | inactive |  |
| CC1(C)C(=O)N(Br)C(=O)N1Br | inactive |  |
| C=CC(=C)CCC=C(C)C | inactive |  |
| OCCN1CN(CCO)CN(CCO)C1 | inactive |  |
| CCCSS/C(CCO)=C(\C)N(C=O)Cc1cnc(C)nc1N | inactive |  |
| OCCC(O)CO (stereo not given) | inactive |  |
| C[Si](C)(C)Cl | inactive |  |
| CCN(CC)CCSC(=O)C(c1ccccc1)c1ccccc1 | inactive |  |
| CC(C)=CCCC(C)O (stereo not given) | inactive |  |
| COc1cc(C(C)C)c2c(c1)S(=O)(=O)N(COc1cc(=O)n3cccc(OCCN4CCCCC4)c3n1)C2=O |  | 8.35% [at 19 µM] |
| CCO[Si](C)(C)OCC | inactive |  |
| CN1[C@@H]2CC[C@H]1CC(OC(=O)C(CO)c1ccccc1)C2 (stereo not given in full) | inactive |  |
| CCOB(OCC)OCC | inactive |  |
| Cc1cccc(N(C)C)c1 | inactive |  |
| CC1=C(/C=C/C(C)=C/C=C/C(C)=C\C=O)C(C)(C)CCC1 | inactive |  |
| CC(C)(c1cc(Br)c(O)c(Br)c1)c1cc(Br)c(O)c(Br)c1 | inactive |  |
| CC(C)(C)c1n[nH]c(=O)n(N)c1=O | inactive |  |
| C=CC(=O)OCCC#N | inactive |  |
| CCCCOc1ccc(C(=O)CCN2CCCCC2)cc1 | inactive |  |
| CCC(C)(C)c1cc(O)c(C(C)(C)CC)cc1O | inactive |  |

| SMILES | outcome | activation |
| --- | --- | --- |
| COc1ccc(C#N)cc1 | inactive |  |
| C=CC/C=C/C/C=C/C/C=C/C | inactive |  |
| CCCC(O)C(O)CO (stereo not given) | inactive |  |
| O=C1OC(OC(=O)c2cccnc2Nc2cccc(C(F)(F)F)c2)c2ccccc21 (stereo not given) | inactive |  |
| Cc1cc(Nc2ccc(O)cc2)ccc1N | inactive |  |
| Clc1ccc(C(c2ccccc2Cl)C(Cl)Cl)cc1 (stereo not given) | inactive |  |
| Cc1cncc(C)c1 | inactive |  |
| Cc1nc(Nc2ncc(C(=O)Nc3c(C)cccc3Cl)s2)cc(N2CCN(CCO)CC2)n1 | inactive |  |
| CCCCCCC(C)OC(=O)COc1nc(F)c(Cl)c(N)c1Cl (stereo not given) | inactive |  |
| O=C1OC(=O)c2ccc3c4c(ccc1c24)C(=O)OC3=O | inactive |  |
| C=C(C)C(=O)OCCC[Si](Cl)(Cl)Cl | inactive |  |
| CCCCCCCCCCCCCCCC | inactive |  |
| CC(NCCC(c1ccccc1)c1ccccc1)c1ccccc1 (stereo not given) | inactive |  |
| CCN(CC)c1cccc(C)c1 | inactive |  |
| CC(C)=C1CC[C@@H](C)CC1=O | inactive |  |
| C(=C/c1ccccc1)/c1ccccc1 | inactive |  |
| CC(CN(C)C)CN1c2ccccc2CCc2ccccc21 (stereo not given) | inactive |  |
| CCCCCCCCCCCC(=O)N(CC)CC | inactive |  |
| CC(C)c1ccc(O)c(C(C)C)c1 | inactive |  |
| COC(=O)CC#N | inactive |  |
